According to PubChem BioAssay (EPA / NIEHS):
Some compounds were tested as several samples or in several runs, with calls that do not always agree. The source made the active and inactive calls. How the source made its calls: active means hit-call score of the fitted dose curve at least 0.9, where 1 is the maximum; inactive means score below 0.9.

experiment: BSK_hDFCGF_Proliferation: Cell Proliferation Assessment in the BioMAP Diversity Plus: hDFCGF Assay (AID 2283059); details: primary human foreskin fibroblasts;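 further: curves fitted for both rise and fall of signal versus DMSO baseline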
Experimental: BSK_hDFCGF is a cell-based, multiplexed-readout assay that uses foreskin fibroblast, a human skin primary cell, with measurements taken at 24 hours after chemical dosing in a 96-well plate.BSK_hDFCGF_Proliferation is an assay component measured in the BSK_hDFCGF assay. It measures […] related to cell proliferation using Sulforhodamine staining technology.Data from the assay component BSK_hDFCGF_Proliferation was analyzed into 1 assay endpoint. This assay endpoint, BSK_hDFCGF_Proliferation, was analyzed with bidirectional fitting relative to DMSO as the negative control and baseline of activity. Using a type of viability reporter, measures of total protein for gain or loss-of-signal activity can be used to understand the viability at the cellular-level. Furthermore, this assay endpoint can be referred to as a secondary readout, because this assay has produced multiple assay endpoints where this one serves a viability function. To generalize the intended target to other relatable targets, this assay endpoint is annotated to the cell cycle intended target family, where the subfamily is proliferation.
The levels of cell surface (or secreted, indicated by the prefix "s") biomarker endpoints were measured by ELISA. Overt cytotoxicity to cells in confluent adherent cultures (all systems other than the BT system) was assessed by measuring total protein levels using sulforhodamine B (SRB) staining in parallel cultures at the time of biomarker measurements, indicated as SRB endpoints. For proliferation assays for adherent cell types, individual cell types are cultured at sub-confluence and relative cell numbers quantified by SRB staining at time points optimized for each system (48 h: 3C and CASM3C systems; 72 h: BT and HDF3CGF systems; 96 h: SAg system). SRB was performed by staining cells with 0.1% SRB after fixation with 10% TCA and reading wells at 560 nm.Viability and proliferation of PBMC (T cells) was quantified by Alamar Blue reduction for the SAg and BT systems. For PBMC viability (referred to as PBMC Cytotoxicity within the assay endpoint names), cells were plated (75,000/well in a 96-well plate) and then chemical samples added for 1 h before addition of activators, SEB and TSST-1 (20 ng/mL final concentration each). Cells were incubated for 90 h. Then, Alamar Blue (20 uL/well) (Invitrogen, Cat DAL1100) was added for 6 h, and the plates were read with a fluorescence microplate reader at 546/580 nm (excitation/emission). For PBMC proliferation, cells were plated and activated as above but incubated for only 16 h prior to addition of Alamar Blue. Plates were read after 6 h.

Structure (SMILES)	AC50	outcome
Cc1ccc(OP(=O)(Oc2ccc(C)cc2C)Oc2ccc(C)cc2C)c(C)c1	4.72 µM (active)	
CCOC(=O)CC(=O)CCl	19 µM (active)	
CC(C=O)Cc1ccc2c(c1)OCO2 (stereo not given)		inactive
c1ccc2sc(SNC3CCCCC3)nc2c1		inactive
Cc1cc(Cl)ccc1N	5.13 µM (active)	
CCCCCCCCCCCCc1cccc(S(=O)(=O)O)c1	8.86 µM (active)	
O=C(N[C@H]1CN2CCC1CC2)c1ccc2c(c1)OCCO2		inactive
CCCCN(CCCC)C(=S)[S-].CCCCN(CCCC)C(=S)[S-].[Ni+2]		inactive
OC(Cc1ccccc1Cl)(Cn1[nH]cnc1=S)C1(Cl)CC1 (stereo not given)	35.2 µM (active)	
[Cl][Sn]([c]1ccccc1)([c]1ccccc1)[c]1ccccc1	0.0542 µM (active)	
CCOP(=O)(OCC)SCCSCC		inactive
CCC(C)(C#N)N=NC(C)(C#N)CC (stereo not given)		inactive
O=C(O)C1(c2ccc3c(c2)OC[C@H](Cc2ccc(-c4ccccc4)cc2)[C@H]3O)CCCC1	6.62 µM (active)	
Cc1c([N+](=O)[O-])c(C)c([N+](=O)[O-])c(C(C)(C)C)c1[N+](=O)[O-]	31.4 µM (active)	
CCCCOC(=O)COC(=O)c1ccccc1C(=O)OCCCC	20 µM (active)	inactive
CC(C)N(C(=O)CCl)c1ccccc1	2.45 µM (active)	
CCOP(=O)(OCC)OC(=CCl)c1ccc(Cl)cc1Cl	37.4 µM (active)	
Nc1ccc(N)cc1		inactive
Cc1cc(C)cc(C)c1		inactive
Cc1cccc(OP(=O)(Oc2cccc(C)c2)Oc2cccc(C)c2)c1		inactive

Structure (SMILES)	AC50	outcome
O=S(=O)(c1ccc(Cl)cc1)c1cc(Cl)c(Cl)cc1Cl	20 µM (active)	
OC(Cc1ccccc1Cl)(Cn1cncn1)C1(Cl)CC1 (stereo not given)		inactive
CC(C)(COCC1CO1)COCC1CO1 (stereo not given)	20 µM (active)	
OCCCCO		inactive
CCN(CC)C(=O)C(Cl)=C(C)OP(=O)(OC)OC		inactive
Cc1ccccc1OP(=O)(Oc1ccccc1C)Oc1ccccc1C	4.26 µM (active)	
O=C(CCl)NCO		inactive
Nc1c(Oc2ccccc2)cc(O)c2c1C(=O)c1ccccc1C2=O		inactive
CN(C)C(=S)S	14.6 µM (active)	
c1ccc(-c2cccc(-c3ccccc3)c2)cc1	11 µM (active)	
CC(C)=CC1C(C(=O)OCc2cccc(Oc3ccccc3)c2)C1(C)C (stereo not given)	20 µM (active)	
O=C(O)COc1cc(Cl)c(Cl)cc1Cl		inactive
O=[N+]([O-])c1ccc(Nc2ccccc2)cc1		inactive
OCCN(CCO)CCO		inactive
Clc1cccc(Cl)c1Cl		inactive
N#CCCC(Br)(C#N)CBr (stereo not given)	0.4 µM (active)	
CCCCCCCCCCCCN(C)C		inactive
O=[N+]([O-])c1cccc2ccccc12		inactive
CC(C)(C)c1ccccc1O		inactive
